# Test results from ChEMBL document CHEMBL3988442, “University of Dundee, Small-Polar-MMV Screening Library” (2021).
# For some assays here: Entries with a potency or affinity are not part of this list.
# Legend:
# Design in all cases: scale not given: direction of the effect not stated beside the values
# [1] = target: Protein translocase subunit SecA (Escherichia coli (strain K12)) (UniProt P10408); assay: Assay to Identify E. coli SecA ATPase Inhibitors; assay type: functional; conditions: 30 µM
# Sequence of Protein translocase subunit SecA (Escherichia coli (strain K12)) (P10408 whole entry): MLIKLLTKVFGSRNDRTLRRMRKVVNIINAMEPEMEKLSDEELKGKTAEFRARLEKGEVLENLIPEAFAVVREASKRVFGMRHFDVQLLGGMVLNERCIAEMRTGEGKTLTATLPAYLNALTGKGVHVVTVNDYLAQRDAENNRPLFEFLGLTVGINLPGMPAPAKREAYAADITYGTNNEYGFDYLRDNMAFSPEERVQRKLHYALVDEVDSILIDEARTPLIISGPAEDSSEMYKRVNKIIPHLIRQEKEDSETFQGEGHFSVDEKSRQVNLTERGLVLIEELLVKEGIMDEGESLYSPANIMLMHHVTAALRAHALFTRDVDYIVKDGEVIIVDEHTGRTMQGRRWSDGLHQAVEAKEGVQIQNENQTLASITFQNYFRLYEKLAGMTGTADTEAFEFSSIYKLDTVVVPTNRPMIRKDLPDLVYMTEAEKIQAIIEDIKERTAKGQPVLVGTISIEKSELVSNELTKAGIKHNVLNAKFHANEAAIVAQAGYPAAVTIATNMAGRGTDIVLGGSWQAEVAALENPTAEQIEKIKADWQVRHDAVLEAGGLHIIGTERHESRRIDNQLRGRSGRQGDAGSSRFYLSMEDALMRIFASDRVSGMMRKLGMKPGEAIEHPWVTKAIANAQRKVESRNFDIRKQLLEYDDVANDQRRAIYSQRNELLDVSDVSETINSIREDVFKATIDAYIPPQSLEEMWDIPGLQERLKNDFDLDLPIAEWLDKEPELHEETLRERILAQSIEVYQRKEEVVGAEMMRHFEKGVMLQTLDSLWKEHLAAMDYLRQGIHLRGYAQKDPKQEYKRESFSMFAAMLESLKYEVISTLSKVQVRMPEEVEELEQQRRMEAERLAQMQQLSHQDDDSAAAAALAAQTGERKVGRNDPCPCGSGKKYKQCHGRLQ
# [2] = target: T1, Ubiquitin-activating enzyme e1, putative (Leishmania donovani (strain BPK282A1)) (UniProt E9BSI1); assay: Leishmania donovani Ubiquitin Activating Enzyme (LdE1); assay type: functional; conditions: 30 µM
# T1 sequence (whole entry): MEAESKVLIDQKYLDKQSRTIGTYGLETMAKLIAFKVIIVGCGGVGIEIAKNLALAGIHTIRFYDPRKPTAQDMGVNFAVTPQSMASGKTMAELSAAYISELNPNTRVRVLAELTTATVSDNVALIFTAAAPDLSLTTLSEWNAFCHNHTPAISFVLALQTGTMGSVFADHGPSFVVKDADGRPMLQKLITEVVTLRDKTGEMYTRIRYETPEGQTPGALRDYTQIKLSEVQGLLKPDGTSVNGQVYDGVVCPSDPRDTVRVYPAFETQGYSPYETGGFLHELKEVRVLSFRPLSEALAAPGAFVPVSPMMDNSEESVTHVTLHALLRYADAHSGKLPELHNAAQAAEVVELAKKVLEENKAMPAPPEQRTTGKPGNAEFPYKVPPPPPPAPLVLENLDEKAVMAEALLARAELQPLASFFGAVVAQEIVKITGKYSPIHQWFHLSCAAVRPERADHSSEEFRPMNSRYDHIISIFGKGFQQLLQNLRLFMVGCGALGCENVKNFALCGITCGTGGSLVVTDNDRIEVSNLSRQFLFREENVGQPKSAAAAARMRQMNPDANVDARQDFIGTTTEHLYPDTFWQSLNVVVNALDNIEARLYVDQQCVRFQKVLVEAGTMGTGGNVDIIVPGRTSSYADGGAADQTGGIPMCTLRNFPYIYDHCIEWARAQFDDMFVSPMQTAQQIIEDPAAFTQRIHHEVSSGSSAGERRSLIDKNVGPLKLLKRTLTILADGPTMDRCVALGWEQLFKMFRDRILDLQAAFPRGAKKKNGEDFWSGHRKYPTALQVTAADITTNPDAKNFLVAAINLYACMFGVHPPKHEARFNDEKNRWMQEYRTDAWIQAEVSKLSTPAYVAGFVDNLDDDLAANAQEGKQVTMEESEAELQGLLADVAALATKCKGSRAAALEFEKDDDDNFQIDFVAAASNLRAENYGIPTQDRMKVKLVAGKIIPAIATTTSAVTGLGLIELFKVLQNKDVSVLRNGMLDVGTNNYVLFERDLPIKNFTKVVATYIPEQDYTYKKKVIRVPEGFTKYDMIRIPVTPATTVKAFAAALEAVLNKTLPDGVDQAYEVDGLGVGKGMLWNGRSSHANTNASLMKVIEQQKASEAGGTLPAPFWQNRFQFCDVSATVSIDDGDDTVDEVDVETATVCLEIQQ
# [3] = target: AMP-activated protein kinase, AMPK (Homo sapiens) (UniProt P54646+O43741+P54619+Q9UGJ0+Q9Y478+Q13131+Q9UGI9); assay: AMP-dependent Kinase enzyme assay. An in vitro enzyme assay that detects ADP turnover that is directly proportional to AMPK activity. This uses naive AMPK that is activated during the assay with MK-8722; assay type: functional; conditions: 30 µM
# [4] = target: Sialic acid-binding Ig-like lectin 9 (Homo sapiens) (UniProt Q9Y336); assay: Hs-Siglec9 ALPHAscreen SOP 20170721; conditions: 10 µM
# Sequence of Sialic acid-binding Ig-like lectin 9 (Homo sapiens) (Q9Y336 whole entry): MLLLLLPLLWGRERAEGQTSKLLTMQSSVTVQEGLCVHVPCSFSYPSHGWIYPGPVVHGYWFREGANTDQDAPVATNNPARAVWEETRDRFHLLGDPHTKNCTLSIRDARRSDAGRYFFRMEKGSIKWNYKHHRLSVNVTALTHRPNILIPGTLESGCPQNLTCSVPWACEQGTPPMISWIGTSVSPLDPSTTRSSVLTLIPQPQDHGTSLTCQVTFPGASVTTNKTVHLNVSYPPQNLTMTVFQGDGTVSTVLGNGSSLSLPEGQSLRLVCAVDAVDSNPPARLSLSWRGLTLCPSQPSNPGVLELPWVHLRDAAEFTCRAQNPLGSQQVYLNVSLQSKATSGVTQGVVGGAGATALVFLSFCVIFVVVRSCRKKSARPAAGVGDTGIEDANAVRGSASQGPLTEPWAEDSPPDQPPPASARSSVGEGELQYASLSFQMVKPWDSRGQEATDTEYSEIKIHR
# Trypanosoma cruzi = assay: Trypanosoma cruzi phosphomannomutase and mannose-1-phosphate guanylyltransferase assay; assay type: functional; conditions: 10 µM
# [5] = target: T2, Arginase-2, mitochondrial (Homo sapiens) (UniProt P78540); assay: in vitro enzyme assay to detect the production of urea directly proportional to the activity of Arginase II; assay type: functional; conditions: 33.3 µM; note: in the data most compounds retested in dose-response had high values
# T2 sequence (whole entry): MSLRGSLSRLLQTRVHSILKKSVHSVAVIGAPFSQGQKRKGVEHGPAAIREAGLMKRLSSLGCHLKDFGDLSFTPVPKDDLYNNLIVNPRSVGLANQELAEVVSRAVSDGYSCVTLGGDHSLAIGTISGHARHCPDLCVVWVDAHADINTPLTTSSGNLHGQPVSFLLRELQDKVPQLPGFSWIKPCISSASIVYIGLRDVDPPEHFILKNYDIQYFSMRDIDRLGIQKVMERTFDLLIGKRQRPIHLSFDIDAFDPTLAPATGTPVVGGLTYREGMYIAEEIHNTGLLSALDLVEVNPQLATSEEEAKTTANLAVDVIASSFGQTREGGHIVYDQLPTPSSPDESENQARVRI
# [6] = target: T3, Proteasome subunit beta (Trypanosoma cruzi) (UniProt O96673); assay: Trypanosoma cruzi proteasome chymotrypsin-like activity (TcProtChymo) assay.; note: in the data most compounds retested in dose-response had high values; assay type: functional; conditions: 9.37 µM
# T3 sequence (whole entry): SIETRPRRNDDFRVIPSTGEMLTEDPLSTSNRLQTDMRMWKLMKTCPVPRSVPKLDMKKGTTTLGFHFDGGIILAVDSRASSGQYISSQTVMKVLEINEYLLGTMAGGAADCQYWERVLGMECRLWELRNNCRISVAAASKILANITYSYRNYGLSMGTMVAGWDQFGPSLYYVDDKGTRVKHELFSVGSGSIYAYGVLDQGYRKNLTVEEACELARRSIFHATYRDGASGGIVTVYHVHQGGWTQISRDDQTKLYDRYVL
# Homo sapiens = organism: Homo sapiens; assay: To identify inhibition of the IFN signalling (Jak-Stat) pathway via expression of an eGFP reporter gene under the control of an IFN-stimulated response element (ISRE) containing MxA promoter.; assay type: functional; conditions: 30 µM
# [7] = target: T4, Tyrosyl-tRNA synthetase, putative (Trypanosoma cruzi (strain CL Brener)) (UniProt Q4DSP6); assay: Trypanosoma cruzi tyrosyl tRNA synthetase (TcYRS) _High Tyrosine SOP; assay type: functional; conditions: 30 µM; note: in the data most compounds retested in dose-response had high values
# T4 sequence (whole entry): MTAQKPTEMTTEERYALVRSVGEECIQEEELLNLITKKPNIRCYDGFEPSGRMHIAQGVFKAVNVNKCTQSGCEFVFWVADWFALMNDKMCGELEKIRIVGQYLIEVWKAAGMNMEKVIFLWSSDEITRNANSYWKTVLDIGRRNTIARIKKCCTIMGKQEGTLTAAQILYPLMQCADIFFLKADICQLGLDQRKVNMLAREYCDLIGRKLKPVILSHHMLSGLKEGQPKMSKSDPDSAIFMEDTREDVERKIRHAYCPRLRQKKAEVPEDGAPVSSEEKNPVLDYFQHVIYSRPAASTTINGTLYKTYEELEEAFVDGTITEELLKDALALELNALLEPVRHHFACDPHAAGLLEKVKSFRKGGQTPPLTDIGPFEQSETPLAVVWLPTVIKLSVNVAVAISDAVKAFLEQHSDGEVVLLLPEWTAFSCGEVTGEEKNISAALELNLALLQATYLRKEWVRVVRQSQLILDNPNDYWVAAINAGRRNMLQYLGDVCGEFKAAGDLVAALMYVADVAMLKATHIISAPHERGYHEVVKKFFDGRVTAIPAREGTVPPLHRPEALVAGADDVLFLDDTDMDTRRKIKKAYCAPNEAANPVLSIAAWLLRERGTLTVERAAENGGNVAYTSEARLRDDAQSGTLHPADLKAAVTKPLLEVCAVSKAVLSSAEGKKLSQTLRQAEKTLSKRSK
# [8] = target: T4, Tyrosyl-tRNA synthetase, putative (Trypanosoma cruzi (strain CL Brener)); assay: Trypanosoma cruzi tyrosyl tRNA synthetase (TcYRS) SOP; assay type: functional; conditions: 30 µM
# [9] = target: Chromo domain-containing protein 1 (Saccharomyces cerevisiae (strain ATCC 204508 / S288c) (Baker's yeast)) (UniProt P32657); assay: ScCHD-1 Enzyme Inhibition Assay; assay type: functional; conditions: 30 µM; note: in the data most compounds retested in dose-response had high values
# Sequence of Chromo domain-containing protein 1 (Saccharomyces cerevisiae (strain ATCC 204508 / S288c) (Baker's yeast)) (P32657 whole entry, the tested form may be a part): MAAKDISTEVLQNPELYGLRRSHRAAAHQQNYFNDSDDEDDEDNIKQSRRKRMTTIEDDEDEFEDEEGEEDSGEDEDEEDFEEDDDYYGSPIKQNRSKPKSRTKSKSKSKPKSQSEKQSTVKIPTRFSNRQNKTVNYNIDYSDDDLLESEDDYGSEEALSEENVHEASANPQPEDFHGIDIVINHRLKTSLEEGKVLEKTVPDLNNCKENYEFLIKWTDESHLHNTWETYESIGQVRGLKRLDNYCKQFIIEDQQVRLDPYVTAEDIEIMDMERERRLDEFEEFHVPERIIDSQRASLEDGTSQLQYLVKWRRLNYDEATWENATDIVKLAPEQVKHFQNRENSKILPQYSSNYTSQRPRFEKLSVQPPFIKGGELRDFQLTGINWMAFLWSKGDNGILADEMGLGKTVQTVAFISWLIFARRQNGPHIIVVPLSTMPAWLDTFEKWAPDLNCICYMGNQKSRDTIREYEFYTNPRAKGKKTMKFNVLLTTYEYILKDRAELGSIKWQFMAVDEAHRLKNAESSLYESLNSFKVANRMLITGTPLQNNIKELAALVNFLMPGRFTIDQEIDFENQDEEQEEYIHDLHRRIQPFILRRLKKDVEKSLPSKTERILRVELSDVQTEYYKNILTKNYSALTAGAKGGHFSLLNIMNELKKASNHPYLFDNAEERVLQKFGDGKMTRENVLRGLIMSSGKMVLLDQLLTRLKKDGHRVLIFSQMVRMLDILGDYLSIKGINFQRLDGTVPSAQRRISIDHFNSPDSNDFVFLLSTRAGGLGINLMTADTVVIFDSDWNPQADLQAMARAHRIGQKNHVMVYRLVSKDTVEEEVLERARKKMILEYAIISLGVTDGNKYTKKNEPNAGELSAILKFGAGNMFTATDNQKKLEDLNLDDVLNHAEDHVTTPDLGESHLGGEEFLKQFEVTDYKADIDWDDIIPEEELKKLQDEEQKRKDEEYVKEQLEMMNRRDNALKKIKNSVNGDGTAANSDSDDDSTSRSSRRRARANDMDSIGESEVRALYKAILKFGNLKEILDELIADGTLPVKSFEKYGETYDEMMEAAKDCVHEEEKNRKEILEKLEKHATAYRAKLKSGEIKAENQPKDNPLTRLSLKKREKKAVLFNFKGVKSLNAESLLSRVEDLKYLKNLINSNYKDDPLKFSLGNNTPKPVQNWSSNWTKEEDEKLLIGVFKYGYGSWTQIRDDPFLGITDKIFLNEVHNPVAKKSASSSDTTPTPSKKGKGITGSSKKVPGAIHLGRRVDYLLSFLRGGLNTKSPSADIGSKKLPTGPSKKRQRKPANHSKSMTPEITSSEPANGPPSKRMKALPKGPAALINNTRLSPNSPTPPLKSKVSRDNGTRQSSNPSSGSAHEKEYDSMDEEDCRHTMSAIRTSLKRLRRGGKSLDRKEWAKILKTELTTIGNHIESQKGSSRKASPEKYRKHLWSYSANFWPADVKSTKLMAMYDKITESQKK
Compound,Percent Effect [1] [%],Percent Effect [2] [%],Percent Effect [3] [%],Percent Effect [4] [%],Percent Effect (Trypanosoma cruzi) [%],Percent Effect [5] [%],Percent Effect [6] [%],Percent Effect (Homo sapiens) [%],Percent Effect [7] [%],Percent Effect [8] [%],Percent Effect [9] [%]
CC(C)c1nn(C)c(N(C)C)c1CNCc1ccccc1CN(C)C,-0.693,10.5,-8.08,13,1.13,-5.36,7.85,-8.54,0.49,7.32,-12.6
CCCn1nc2c(cc1=O)CN(CCS(C)(=O)=O)CC2,-6.22,-5.41,-30.8,22.6,2.17,-6.01,7.75,7.82,8.37,16.1,-11.1
Cc1nn(C)c(C)c1C1COCCN1C(=O)c1ccccc1 (configuration not stated),-2.83,5.2,-2.73,2.06,6.74,3.2,-1.01,7.76,2.91,12.2,11.3
Cc1cc(CN2CCc3nn(C(C)C)c(=O)cc3C2)no1,-6.46,0,-5.64,2.16,-0.781,0.833,14.1,-0.957,7.92,8.54,-7.52
CC(C)CNC(=O)CN1C=Nc2ccccc2S1(=O)=O,-6.73,7.89,0.627,-6.85,-10.6,2.16,-1.95,2.69,0.493,6.17,-5
Cc1ccc(C(=O)N2CCc3c(CNS(C)(=O)=O)cncc3C2)o1,3.13,2.67,5.83,1.5,-6.37,-55,8.72,4.16,3.12,5,-7.04
O=C(NC[C@]12COC[C@H]1CN(Cc1nccs1)C2)N1CCCC1,-2.52,9.33,4.41,2.77,-4.52,-7.92,13.5,-4.41,2.12,5.13,-5.18
Clc1ccccc1-c1nc(CNCCn2cccn2)cs1,-1.85,-15.8,2.49,-0.874,9.02,0.383,10.9,13.7,9.31,17.1,14.2
O=C(NCCC(=O)N1CCCCCC1)c1c(O)cc(F)cc1F,-5.59,7.79,1.53,-4.08,7.35,-4,9.78,6.03,2.86,14.1,-20.3
Cn1cnnc1C1CCCN(C(=O)NCc2cc[nH]n2)C1 (configuration not stated),-1.36,18.4,-12.9,-7.02,4.01,-2.16,9.05,4.39,6.4,18.5,-8.86
Cc1nccc(C(=O)N2CCCN(Cc3cnn(C(C)C)c3)CC2)n1,-7.35,-8.11,0.58,14.6,-2.93,-0.833,7.35,1.24,5.94,11,6.2
Cc1nn(C)c(C)c1CNC1CCOc2ccccc21 (configuration not stated),-2.99,5.41,-3.93,-3.92,-4.01,-1.74,13.7,20,0,8.64,-2.87
COc1cccc(CN2CCCC(Nc3cccc(F)c3)C2)c1O (configuration not stated),-5.42,10.8,-4,18.7,7.33,2.23,5.24,0.464,3.23,11.1,-12.4
CCCc1nc(CN2CCOC(Cn3cncn3)C2)no1 (configuration not stated),-1.95,11.4,-5.09,-4.75,-1.74,3.23,12.3,18.7,3.12,10.1,-24.9
CC(NC(=O)c1cccs1)C(=O)NCc1cccnc1N1CCCCC1 (configuration not stated),-5.05,15.6,4.11,3.01,-3.93,0.712,9.46,10.2,1.94,7.32,-4.16
O=C(c1cnccn1)N1CCOCC2(CCN(C3CCOCC3)C2)C1 (configuration not stated),-3.59,25.3,-6.88,-0.346,3.54,-0.528,19.4,-1.42,8.47,15.4,-9.96
Cn1ccc(CN2CCC(COC3CCCC3)CC2)cc1=O,-2,-59.5,-8.16,2.17,2.15,3.66,11.2,26.8,-10.4,17.7,-25.3
CCn1ncc2c1CCCC2NCc1cc(Cl)c(OC)c(OC)c1 (configuration not stated),-5.26,12.7,-8.16,14.8,3.31,3.04,-0.901,66.8,9.36,21.5,-6.2
CC(C)OCc1ncn2c1CN(Cc1cccs1)CCC2,-1.74,-2.7,-26.4,0.954,-2.25,-2.23,9.04,12.4,-2.16,2.56,-2.17
CSCc1cccc(S(=O)(=O)NCCCN2CCOCC2)c1,-6.05,5.2,1.35,8.61,3.64,-6.9,3.33,-22.2,4.3,11.1,-3.9
NC(=O)C1CCN(C(=O)c2ccn(-c3ccc(F)cc3)n2)C1 (configuration not stated),-2.82,5.41,0.129,-2.22,-6.96,4.25,5.39,6.15,4.95,11,1.99
CCS(=O)(=O)N1CCC2(CCC2NC(=O)c2ccn(C)c2)CC1 (configuration not stated),-3.75,10.8,1.1,-0.914,3.62,-6.69,18.8,-26,4.32,15.4,-3.62
